Results published in publication PMC7826789 (International Journal of Molecular Sciences, 2021).

What was measured:
Settings in all cases: Compound Concentration (nM):1000
[1] = test system: FGFR3
[2] = test system: FGFR4
[3] = test system: FGR
[4] = test system: FLT1
[5] = test system: FLT3(D835H)
[6] = test system: FLT3(D835V)
[7] = test system: FLT3(D835Y)
[8] = test system: FLT3(ITD)
[9] = test system: FLT3(ITD,D835V)
[10] = test system: FLT3(ITD,F691L)
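Further: KINOMEscan scanMAX binding as percent activity remaining versus control; lower means stronger binding.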

| SMILES | Percent Control [1] [%] | Percent Control [2] [%] | Percent Control [3] [%] | Percent Control [4] [%] | Percent Control [5] [%] | Percent Control [6] [%] | Percent Control [7] [%] | Percent Control [8] [%] | Percent Control [9] [%] | Percent Control [10] [%] |
| --- | --- | --- | --- | --- | --- | --- | --- | --- | --- | --- |
| NS(=O)(=O)c1ccc(N/N=C2\C(=O)Nc3ccc(-c4cnco4)cc32)cc1 [GW276655] | 100 | 82 | 79 | 80 | 43 | 2.2 | 45 | 44 | 4.3 | 18 |
| O=C1Nc2ccc(C(=O)c3ccco3)cc2C1=Cc1cc(Cl)c(O)c(Cl)c1 [GW406108X] | 78 | 100 | 81 | 57 | 18 | 2.2 | 15 | 47 | 12 | 29 |
| CCS(=O)(=O)c1ccc(OC)c(Nc2ncc(-c3cccc(F)c3)o2)c1 [GW621970X] | 11 | 87 | 24 | 45 | 0.6 | 0 | 39 | 5.8 | 0 | 25 |
| CCn1c(-c2nonc2N)nc2c(C#CC(C)(C)O)nc(OCCNC)cc21.Cl [GSK949675] | 100 | 100 | 100 | 100 | 43 | 83 | 30 | 100 | 100 | 22 |
| COc1ccc2c(-c3ccnc(Nc4cccc(OC(F)(F)F)c4)n3)cnn2n1 [GW810372X] | 100 | 100 | 96 | 73 | 0 | 46 | 55 | 49 | 65 | 89 |
| CCS(=O)(=O)c1ccc(OC)c(Nc2ncc(-c3cccc(OC)c3)o2)c1 [GW580509X] | 44 | 100 | 41 | 54 | 0.5 | 0 | 42 | 8.2 | 0 | 30 |
| COC(=O)Nc1nc2ccc(Oc3ccc(NC(=O)Nc4cc(C(F)(F)F)ccc4F)cc3)cc2s1.Cl [GW693917A] | 70 | 91 | 71 | 3 | 2.3 | 13 | 24 | 4.3 | 83 | 44 |
| CN(C)c1cc2c(Nc3ccc4c(cnn4Cc4ccccc4)c3)ncnc2cn1 [GW282974X] | 100 | 84 | 73 | 94 | 85 | 59 | 100 | 82 | 100 | 100 |
| NS(=O)(=O)c1ccc(Nc2ncc(-c3ccccc3)o2)cc1 [GW572399X] | 100 | 100 | 98 | 100 | 70 | 8.5 | 80 | 53 | 29 | 42 |
| NS(=O)(=O)c1ccc(N/N=C2\C(=O)Nc3ccc(C(=O)NCCc4c[nH]cn4)cc32)cc1 [GW300660X] | 100 | 100 | 100 | 100 | 52 | 0.8 | 62 | 80 | 1.8 | 4.1 |
| COc1cc(/C=N/Nc2ncnc3[nH]ncc23)ccc1O [GW578748X] | 100 | 100 | 63 | 89 | 25 | 0.2 | 25 | 43 | 4.5 | 11 |
